Measured values: PubChem BioAssay AID1347426 (Functional Genomics Laboratory (NCATS/FGL), 2020)
The whole screen tested about 31,000 sequences, of which about 1,400 (4.5%) were called active. Many of the other results were omitted from the sample, so actives are more common in it than they were. A number with no mark means an inactive call.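 Rule for the calls: active = median seed-adjusted z-score above 1 or below -1; inactive = the rest.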

Experiment: Novel Modifiers of Survival Motor Neuron (SMN) Protein: Gene Identification via Genome-wide siRNA Screen;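 note: luminescence tracks full-length SMN protein made from the SMN2 reporter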
Settings: HEK293T SMN2-luciferase reporter, siRNA knockdown, 72 h; actives lie on both sides
Summary of the method: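 Genome-wide siRNA screen (10418 genes, 3 siRNAs each, 1 pmol per well) by reverse transfection in HEK293T cells stably carrying an SMN2-luciferase reporter; luminescence after 72 hours, normalized to negative-control siRNA, log10-transformed, MAD-scored.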

Point of comparison: CCCGGUCACUUCUGAGAAATT against ZNF696, median seed-adjusted z-score 0.17. Against it:
- GGAUCGAACCCAUGGAUCATT against ROCK2 — lower, -0.149
- GAAUAACUGCUGCUUGUAATT against TTRAP — lower, -0.33
- GACUCAUACGAGCGCAUUATT against SEMA4F — lower, 0.139
- GGCGAAGAGGGAUCAAGUATT against ZNF24 — higher, 0.388
- GAGCCACACUUUCAAGUAATT against CRIP1 — lower, -0.622
- CCGUGGACCAGUACUUUUATT against MAN2B1 — lower, -0.246
- GGACUCAGGUCUCAUGUGATT against KRTAP5-7 — lower, -0.279
- CAGGUAUUGUGGAAAGUAUTT against ADH4 — lower, -0.0991
- GCACCAUAGACUUUCGGGATT against HPCA — lower, 0.12
- GAGCGAAGGUCAUAAUACATT against MORC4 — lower, 0.13
- GCAUGAGUGUUGAUAGGUATT against AGTR2 — higher, 0.204
- ACAACUUCAUAUCCAGCUUTT against ISLR2 — higher, 0.263
- GCUGCGAAAGGAUCUCAAATT against UBE3B — lower, 0.0972
- GAACUUCACAAGUUCCUCATT against RAB31 — higher, 0.41
- GCUUAAUGGUGUCCCGUAATT against PCCA — lower, 0
- CAAGCUCCAUUUUGAAUCATT against SRR — lower, -0.256
- CAUUGCAAGUUGUUCUUGATT against GJA4 — lower, -0.18
- ACAGCGCUCUCAAUCCCUUTT against GPR150 — lower, -0.129
- GGAAGAGUCAUACAUCAAUTT against DDX55 — higher, 0.507
- GGAUCAUGCUGAGAUGCAATT against RASAL2 — lower, 0
- CCAUCGUGGUAGAUCCGUUTT against CBL — lower, -0.417
- GGUUGCUAUAUGUUCCGAATT against MLL — higher, 0.227
- UGACGUGCACAGGAAGAAATT against OXCT2 — lower, -0.449
- GGGAAUAGCUUAUCUUGUUTT against RFC4 — lower, -0.386
- GCCCGAAAGAGAAAGCGAATT against POU5F1 — lower, 0.0495
- GCAUCAACGCGGGAUUCCATT against TFAP4 — lower, -0.0515
- CGGUCAUGCUGAUCACCUUTT against GPR119 — lower, -0.382
- CUGCCGCAAUGACAACAAATT against TRIM42 — lower, -0.153
- GCGGUAAACUCGACACGUUTT against MARK3 — higher, 0.271
- CUACUUAAGUGUGAUAAUATT against OCLN — higher, 0.232
- GACUAAUGGAUGAAGCUAATT against PBK — lower, -0.311
- GGAAUUCUUUGGGCUGAAATT against MMP1 — higher, 0.205
- CCCAAUCAAGUGUUACAAATT against JMJD1C — lower, 0.0338
- UGGAGUAUCCUAUCAUGUATT against MGST3 — lower, -0.0509
- GCAAAUACGUGUAGACCUATT against EXOSC9 — lower, -0.00796
- CCACUUCUCCACACCUUGATT against NR4A1 — lower, -0.207
- GUGACUCCGUGUAUACUUATT against GCA — lower, -0.162
- GAAUUCACUUCAGAGCAAUTT against LMO4 — lower, -0.067
- CAAUCCAACUAGUAGUUCATT against SP4 — lower, -0.088
- GAUCCUAUCGUAGACAUGATT against ZNF440 — higher, 0.208
- CCAGCAAUGAGAAAAAUCUTT against HOXA2 — higher, 0.335

In the case of GACACGAUUCUUUACCAAATT against CHEK1, the median seed-adjusted z-score is reported as -5.1 (active).
With CAAAUACGGUAAUGCUGUATT against COX7B the median seed-adjusted z-score was -1.16 (active).
For CGACGGUGGAAGACACCUATT against DIRAS2, the median seed-adjusted z-score was -1.25 (active).
With CAUCAGCACUAGCACCUCATT against ZNF213 the median seed-adjusted z-score was 1.37 (active).
For GCAUAGCUCUCGAUAAGAATT against MYH4, the median seed-adjusted z-score was -1.8 (active).
With GCUUUGUCACAUAACGUGATT against SLC38A2 the median seed-adjusted z-score was -1.04 (active).
For GCAUCUACGUGGGUAACUUTT against SFRS1, the median seed-adjusted z-score was -1.66 (active).
In the case of GGCUGUACAUAGUCCUUUUTT against SNRPB, the median seed-adjusted z-score is reported as -3.17 (active).
With GCAUCGGGAAUAAAAUUUATT against LSM2 the median seed-adjusted z-score was -1.48 (active).
In the case of AGUACAUCGCGGAUCUGUATT against RCN3, the median seed-adjusted z-score is reported as -2.44 (active).
For AGAGCAAAACAGUCCGAUATT against PCDH8, the median seed-adjusted z-score was -1.03 (active).
For CCCUCUAACUGCUCGGAUATT against DNASE2, the median seed-adjusted z-score was -1.23 (active).
In the case of GGCGAACAGUUCUACAUGUTT against IFT57, the median seed-adjusted z-score is reported as -1.1 (active).
